Data published in PubChem BioAssay (NCI).
The panel holds about 83,000 compounds, 20% with a hit somewhere; the sample as a whole holds those more often.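 Cells were grown in 96-well plates and exposed to the test compound at a single concentration for 48 hours; results are reported as percent growth, with values below 10 considered active.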 Unmarked numbers belong to inactive results. Calls of active or inactive are those of the source.

system: OVCAR-5 ovarian; assay: NCI-60 one-dose screen, 48 h (100 = growth as untreated, 0 = no growth, -100 = all killed); settings: 10 µM unless noted

Q: Which growth does the source give for `COc1cccc(-c2nc3sccn3c2-c2ccnc(NCCCNS(=O)(=O)c3c(Cl)cccc3Cl)c2)c1` here?
A: 85.6%

Q: With `CC1=NN(c2nc(-c3ccc(Cl)cc3)c(C#N)c(N3CCOCC3)n2)C(=O)C1` as the compound, how does the growth read?
A: 97.3%

Q: `Cc1nc2c3c(-c4ccccc4)c(-c4ccccc4)oc3ncn2n1` was tested. Which growth did it give?
A: 95.4%

Q: Which growth does the source give for `C=CC(=O)Nc1cccc(-c2nc(SC)nc(NCc3ccccc3)c2C#N)c1` here?
A: 85.4%

Q: For `N#Cc1c(N)n(CCNC(=O)c2ccccc2)c2nc3ccccc3nc12`, which growth is on record?
A: 79%

Q: How did the growth turn out when `C=C(C)[C@@H]1CC[C@]2(C(=O)OC)CC[C@]3(C)[C@H](CC[C@@H]4[C@@]5(C)C/C(=C/c6cccc(I)c6)C(=O)C(C)(C)[C@@H]5CC[C@]43C)[C@@H]12` was run?
A: 98.7%

Q: `Cc1c(/C=C/[N+](=O)[O-])ccc2c1[nH]c1ccccc12` was tested. Which growth did it give?
A: 106%

Q: `COc1cc(/C=C/c2cc(O)c3cc(C(C)=O)c(=O)oc3c2)cc2c1O[C@]1(C)CC[C@@H](O)C(C)(C)[C@H]1C2` was tested. Which growth did it give?
A: 70.6%

Q: Which growth does the source give for `CCCOc1ccc2nc(NC(=O)OC)[nH]c2c1` here?
A: 39.2%

Q: Which growth does the source give for `COc1cc(/C=C/C(=O)c2ccc(O)c(CN3CCN(c4cc5c(cc4F)c(=O)c(C(=O)O)cn5C4CC4)CC3)c2)cc(OC)c1OC` here?
A: 65.5%

Q: Which growth does the source give for `C=CCSSc1ncnc2c1ncn2C1OC(CO)C(O)C1O` (centres undefined) here?
A: 45.3%

Q: How did the growth turn out when `COc1cc2nc(N3CCCC3)nc(NCc3ccccc3)c2cc1OC` was run?
A: 80.4%

Q: How did the growth turn out when `CC[C@H]1OC(=O)[C@H](C)[C@@H](O[C@H]2C[C@@](C)(OC)[C@@H](O)[C@H](C)O2)[C@H](C)[C@@H](O[C@@H]2O[C@H](C)C[C@H](N(C)C)[C@H]2O)[C@](C)(O)C[C@H](C)CN(C)[C@H](C)[C@@H](O)[C@]1(C)O` was run?
A: 100%

Q: For `CSc1nc(NCCN2CCOCC2)c(C#N)c(-c2cccc([N+](=O)[O-])c2)n1`, which growth is on record?
A: 96.2%

Q: `CC(C)c1c(C(=O)c2ccccc2)c(-c2ccccc2)c(-c2ccc(F)cc2)n1CC[C@@H](O)C[C@@H](O)CC(=O)O` was tested. Which growth did it give?
A: 88.2%

Q: For `N#CCCN=Nc1c(O)[nH]c2ccc([N+](=O)[O-])cc12`, which growth is on record?
A: 97%

Q: For `CC[C@@H]1O[C@H](O[C@@H](c2cnc[nH]2)[C@H](NC(=O)c2nc([C@H](CC(N)=O)NC[C@@H](N)C(N)=O)nc(N)c2C)C(=O)N[C@H](C)[C@H](O)[C@H](C)C(=O)N[C@@H](C(=O)NCCc2nc(-c3nc(C(=O)NCCCCN=C(N)N)cs3)cs2)[C@@H](C)O)[C@H](O[C@@H]2O[C@H](CO)[C@H](O)[C@H](OC(N)=O)[C@@H]2O)[C@H](C)[C@@H]1C`, which growth is on record?
A: 59.5%

Q: How did the growth turn out when `COc1cc2nc(N3CCCC3)nc(Nc3ccccc3)c2cc1OC` was run?
A: -40.5% (active)

Q: How did the growth turn out when `Nc1nc2ncc(CCNc3ccc(C(=O)O)cc3)nc2c(=O)[nH]1` was run?
A: 103%

Q: `CCCN1CCN(c2ccc3nc(-c4ccc5nc(-c6ccc(OCC)cc6)[nH]c5c4)[nH]c3c2)CC1` was tested. Which growth did it give?
A: 62%

Q: `COc1ccc(Nc2nc(SC)nc(-c3cccc([N+](=O)[O-])c3)c2C#N)cc1` was tested. Which growth did it give?
A: 76.5%

Q: With `O=C1CC(=NCC(=O)n2c(-c3ccccc3)nc3ccccc32)NN1` as the compound, how does the growth read?
A: 99.9%

Q: `CC(C)(O)c1cn(CCCCN2C(=O)C(=O)c3ccccc32)nn1` was tested. Which growth did it give?
A: 96.4%

Q: For `CCCCCCCCCCCCC[N+](C)(C)Cc1ccccc1`, which growth is on record?
A: 24.9%

Q: `COc1ccc(/C=C/C(=O)c2ccc(O)c(CN3CCN(c4cc5c(cc4F)c(=O)c(C(=O)O)cn5C4CC4)CC3)c2)cc1` was tested. Which growth did it give?
A: 47.5%

Q: How did the growth turn out when `O=S(=O)(Nc1ccc(OC(F)F)cc1)c1ccc(-c2cnc(C3CC3)o2)cc1` was run?
A: 97.5%

Q: For `N#C/C(=C\c1ccc(-c2cc(C(F)(F)F)ccc2Cl)o1)c1nc(-c2ccco2)cs1`, which growth is on record?
A: 98.9%

Q: For `O=C(O)c1ccc(N=CC(=O)c2ccc(-c3ccccc3)cc2)cc1`, which growth is on record?
A: 92.6%

Q: For `COc1cccc(-c2nn(C(C)(C)C)cc2-c2ccnc(NCCCNS(=O)(=O)c3ccc(C)cc3)c2)c1`, which growth is on record?
A: 105%

Q: Which growth does the source give for `CC(C)n1c(/C=C/[C@@H](O)C[C@@H](O)CC(=O)O)c(-c2ccc(F)cc2)c2ccccc21` here?
A: 85.8%

Q: `N#Cc1c(-c2ccc(Cl)cc2)nc(N/N=C/c2cccc(Br)c2)nc1N1CCOCC1` was tested. Which growth did it give?
A: 82%

Q: How did the growth turn out when `COc1ccc(-c2nc3ccc(-c4nc5ccc(N6CCN(c7ccncc7)CC6)cc5[nH]4)cc3[nH]2)cc1OC` was run?
A: 87.2%

Q: How did the growth turn out when `CSc1nc(NCc2ccccc2)c(C#N)c(-c2cccc([N+](=O)[O-])c2)n1` was run?
A: 90.7%

Q: Which growth does the source give for `O=C(/C=C/c1cccc(Cl)c1)c1ccc(O)c(CN2CCN(c3cc4c(cc3F)c(=O)c(C(=O)O)cn4C3CC3)CC2)c1` here?
A: 52.6%

Q: How did the growth turn out when `CC1(C)CC[C@]2(C(=O)Nc3ccccn3)CC[C@]3(C)C(=CC[C@@H]4[C@@]5(C)C/C(=C/c6cccnc6)C(=O)C(C)(C)[C@@H]5CC[C@]43C)[C@H]2C1` was run?
A: 56.4%

Q: `COC(=O)[C@]12CCC(C)(C)C[C@H]1[C@H]1C(=O)C[C@@H]3[C@@]4(C)c5c([nH]c6ccccc6c5=O)C(C)(C)[C@@H]4CC[C@@]3(C)[C@]1(C)CC2` was tested. Which growth did it give?
A: 80.7%

Q: `CC1=CC(=NN=c2cc(C)n([O-])c(C)c2)C=C(C)[N+]1=O` was tested. Which growth did it give?
A: 110%

Q: With `CCC(=O)c1ccc(Cl)s1` as the compound, how does the growth read?
A: 105%

Q: With `Cn1c(=O)c2c(nc3n(-c4ccc(Cl)cc4Cl)c(Sc4nc(-c5ccccc5)c(C#N)c(=O)[nH]4)cn23)n(C)c1=O` as the compound, how does the growth read?
A: 29.3%
